Source: PubChem BioAssay (NCATS)
Results filed as inconclusive are left out. The source made the active and inactive calls. Unless noted, the call rests on the fitted dose curve; in most records, active means well fitted curve in the direction sought with a large enough effect; inconclusive means small, poorly fitted or top-dose-only effect, or another doubt; inactive means no such curve, though single readings can be large; an effect the other way counts as inactive or inconclusive.

Columns and labels:
[1] = target: T1, Tyrosine-protein phosphatase non-receptor type substrate 1 (Homo sapiens) + Leukocyte surface antigen CD47 (Homo sapiens) (UniProt P78324+Q08722); assay: CD47-SIRPalpha protein protein interaction - HTRF assay qHTS validation (AID 1347058; active means well fitted curve in the direction sought with a large enough effect in the signal ratio, not every such curve was filed as active; the % refers to the signal ratio; further: series mostly up to about 38 µM; 0% is about no effect)
T1 sequence (P78324 whole entry, looked up, the tested form may be a part): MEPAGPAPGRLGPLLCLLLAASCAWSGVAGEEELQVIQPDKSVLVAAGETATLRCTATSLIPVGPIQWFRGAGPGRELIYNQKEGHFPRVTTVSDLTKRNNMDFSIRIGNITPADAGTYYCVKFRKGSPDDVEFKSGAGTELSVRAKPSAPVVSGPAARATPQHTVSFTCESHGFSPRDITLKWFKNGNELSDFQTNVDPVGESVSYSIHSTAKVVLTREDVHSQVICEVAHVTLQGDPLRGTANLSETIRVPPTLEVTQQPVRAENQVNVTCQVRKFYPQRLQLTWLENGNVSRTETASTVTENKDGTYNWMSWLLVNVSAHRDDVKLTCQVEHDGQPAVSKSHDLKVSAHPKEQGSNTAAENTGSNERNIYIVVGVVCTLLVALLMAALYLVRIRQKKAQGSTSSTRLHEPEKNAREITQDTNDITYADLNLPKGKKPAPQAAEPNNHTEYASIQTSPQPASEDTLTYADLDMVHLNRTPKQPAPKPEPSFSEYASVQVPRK
T1 sequence (Q08722 whole entry, looked up, the tested form may be a part): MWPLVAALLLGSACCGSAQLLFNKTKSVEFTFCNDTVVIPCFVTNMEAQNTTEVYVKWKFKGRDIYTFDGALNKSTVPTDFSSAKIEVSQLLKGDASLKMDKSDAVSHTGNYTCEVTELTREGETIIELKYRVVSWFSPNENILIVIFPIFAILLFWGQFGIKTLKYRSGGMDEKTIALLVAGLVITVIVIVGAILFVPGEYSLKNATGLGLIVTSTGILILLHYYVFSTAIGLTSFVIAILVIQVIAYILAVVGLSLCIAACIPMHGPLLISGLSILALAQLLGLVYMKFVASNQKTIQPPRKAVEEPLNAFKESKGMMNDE
In short: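 Soluble extracellular domains (6His-CD47, Avi-tag-biotinylated SIRPalpha) in PBS pH 7.4 with 0.05% IGEPAL CA-630. Compounds were preincubated 30 min at RT with CD47 and anti-His-Eu, then SIRPalpha and SAV-XL665 were added. TR-FRET 665/615 ratio.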

[2] = target: T1, Tyrosine-protein phosphatase non-receptor type substrate 1 (Homo sapiens) + Leukocyte surface antigen CD47 (Homo sapiens); assay: CD47-SIRPalpha protein protein interaction - Alpha assay qHTS validation (AID 1347059);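 further: bead proximity luminescence from CD47 binding SIRPalpha after compound preincubation with SIRPalpha; on the % scale 0 is the no-effect control and ±100 the full control effect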
In short: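 In PBS (pH 7.4) with 0.05% IGEPAL CA-630, compound is preincubated with biotin-Avi-SIRPalpha ectodomain before His-CD47 ectodomain and affinity beads are added. Light-protected room-temperature incubations; AlphaScreen readout.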

[3] = target: Parathyroid hormone/parathyroid hormone-related peptide receptor (Homo sapiens) (UniProt Q03431); assay: qHTS for PTHR1 Agonists: Optimization Screen against the NCGC LOPAC library (AID 1347079);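 further: GloSensor cAMP luminescence in HEK-293 GP2 cells expressing human PTHR1 with IBMX; 0% is about no effect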
Parathyroid hormone/parathyroid hormone-related peptide receptor (Homo sapiens), sequence (Q03431 whole entry, looked up): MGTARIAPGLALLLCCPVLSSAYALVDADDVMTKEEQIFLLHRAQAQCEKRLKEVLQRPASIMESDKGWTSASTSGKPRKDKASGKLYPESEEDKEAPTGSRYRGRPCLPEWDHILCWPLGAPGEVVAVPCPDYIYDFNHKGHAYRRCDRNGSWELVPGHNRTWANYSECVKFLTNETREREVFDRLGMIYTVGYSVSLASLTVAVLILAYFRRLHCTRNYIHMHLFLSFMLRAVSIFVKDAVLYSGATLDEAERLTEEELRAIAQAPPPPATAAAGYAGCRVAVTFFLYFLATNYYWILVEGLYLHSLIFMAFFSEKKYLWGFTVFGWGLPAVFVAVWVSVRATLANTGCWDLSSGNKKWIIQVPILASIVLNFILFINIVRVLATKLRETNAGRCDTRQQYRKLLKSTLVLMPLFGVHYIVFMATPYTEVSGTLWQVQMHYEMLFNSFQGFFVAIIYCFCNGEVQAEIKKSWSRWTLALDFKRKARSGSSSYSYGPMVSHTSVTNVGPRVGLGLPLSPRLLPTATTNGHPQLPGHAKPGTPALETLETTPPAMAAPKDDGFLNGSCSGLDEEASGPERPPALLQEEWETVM
In short: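 HEK-293 GP2 cells, PTHR1 + GloSensor cAMP; 3000 cells/well, o/n. Luciferin + IBMX 0.5mM each (stock), 1 hr 37C. Cpd titration, 1 hr 37C. Lum after 15 min RT. Ctrl M-PTH(1-15) top 10uM.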

[4] = qHTS of pediatric cancer cell lines to identify multiple opportunities for drug repurposing: Primary screen for TC32 cells (AID 1347089); further: on the % scale 0 is the no-effect control and ±100 the full control effect; nearly all actives have a fitted effect of over 60% in size
In short: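 TC32 cells, 500-1,000/well in growth medium, compound-treated 48 h at 37 °C; viability from CellTiter-Glo luminescence. Primary screen: MIPE 11-point (0.78 nM–46 µM final), NPC 8-point (0.59 nM–46 µM final); confirmatory at 11-point dilutions.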

[5] = qHTS of pediatric cancer cell lines to identify multiple opportunities for drug repurposing: Primary screen for DAOY cells (AID 1347090);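 further: series mostly up to about 46 µM; plate controls were DMSO for no effect and bortezomib for full effect; nearly all actives have a fitted effect of over 55% in size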
In short: (§1)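 Eight- or eleven-point concentration series, 48 h treatment at 37 degrees C in growth media; readout CellTiter-Glo luminescence. Potency and efficacy were taken from the concentration-response curves.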

[6] = qHTS of pediatric cancer cell lines to identify multiple opportunities for drug repurposing: Primary screen for SJ-GBM2 cells (AID 1347091);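 further: plate controls were DMSO neutral control for no effect and bortezomib for full effect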
In short: as §1

[7] = qHTS of pediatric cancer cell lines to identify multiple opportunities for drug repurposing: Primary screen for A673 cells (AID 1347092); further: on the % scale 0 is the no-effect control and ±100 the full control effect; nearly all actives have a fitted effect of over 45% in size
In short: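 A673 cells (500-1,000 cells/well) were treated 48 hours at 37 degrees C with compounds at 11-point (0.78 nM to 46 µM) or 8-point (0.59 nM to 46 µM) dilutions. Viability read by CellTiter-Glo luminescence; concentration-response curves fitted.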

[8] = qHTS of pediatric cancer cell lines to identify multiple opportunities for drug repurposing: Primary screen for SK-N-MC cells (AID 1347093); further: potency means the concentration at half of the fitted maximal effect;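 on activity change, negative = cytotoxic: series mostly up to about 46 µM; plate controls were DMSO neutral control for no effect and bortezomib for full effect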
In short: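 Metabolically active cells were quantified by ATP-dependent luminescence (CellTiter-Glo, 15 min at room temperature) following 48 h treatment. Cells had been plated at 500-1,000 per well and settled for 5 h beforehand.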

[9] = qHTS of pediatric cancer cell lines to identify multiple opportunities for drug repurposing: Primary screen for BT-37 cells (AID 1347094);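 further: series mostly up to about 57 µM; plate controls were DMSO for no effect and bortezomib for full effect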
In short: (§2)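 ATP-based luminescence (CellTiter-Glo) quantifies viability after a 48-hour exposure. Compounds are dosed across 8 or 11 final concentrations; DMSO and 2.3 µM bortezomib serve as controls.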

[10] = qHTS of pediatric cancer cell lines to identify multiple opportunities for drug repurposing: Primary screen for NB-EBc1 cells (AID 1347095); further: potency means the concentration at half of the fitted maximal effect;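 on activity change, negative = cytotoxic: plate controls were DMSO neutral control for no effect and bortezomib for full effect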
In short: as §2

[11] = qHTS of pediatric cancer cell lines to identify multiple opportunities for drug repurposing: Primary screen for U-2 OS cells (AID 1347096);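 further: plate controls were DMSO wells for no effect and bortezomib positive control wells for full effect; nearly all actives have a fitted effect of over 50% in size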
In short: (§3)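 Cells (500-1,000/well) in growth media were settled 5 h at 37 degrees C, then given compounds for 48 h. Viability was read as CellTiter-Glo luminescence. Primary runs used MIPE at 11 points (0.78 nM-46 µM) and NPC at 8 points (0.59 nM-46 µM); follow-ups used 11 points.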

[12] = qHTS of pediatric cancer cell lines to identify multiple opportunities for drug repurposing: Primary screen for Saos-2 cells (AID 1347097); further: on the % scale 0 is the no-effect control and ±100 the full control effect; nearly all actives have a fitted effect of over 40% in size
In short: as §2

[13] = qHTS of pediatric cancer cell lines to identify multiple opportunities for drug repurposing: Primary screen for SK-N-SH cells (AID 1347098);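 further: DMSO served as neutral control and bortezomib at 2.3 µM as positive control; on the % scale 0 is the no-effect control and ±100 the full control effect; nearly all actives have a fitted effect of over 65% in size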
In short: (§4)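 Cells (500-1,000/well) rested 5 h, then received compounds for 48 h; metabolically active cells were measured by CellTiter-Glo luminescence. Final concentrations spanned up to 46 µM (MIPE, 11-point) or 0.59 nM-46 µM (NPC, 8-point) in primary screens, 11-point in follow-ups.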

[14] = qHTS of pediatric cancer cell lines to identify multiple opportunities for drug repurposing: Primary screen for NB1643 cells (AID 1347099);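 further: plate controls were DMSO neutral control for no effect and bortezomib positive control for full effect; nearly all actives have a fitted effect of over 50% in size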
In short: as §2

[15] = qHTS of pediatric cancer cell lines to identify multiple opportunities for drug repurposing: Primary screen for LAN-5 cells (AID 1347100); further: potency means the concentration at half of the fitted maximal effect;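 on activity change, negative = cytotoxic: plate controls were DMSO neutral control for no effect and bortezomib positive control for full effect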
In short: as §3

[16] = qHTS of pediatric cancer cell lines to identify multiple opportunities for drug repurposing: Primary screen for BT-12 cells (AID 1347101);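 further: plate controls were DMSO for no effect and bortezomib positive control for full effect; nearly all actives have a fitted effect of over 25% in size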
In short: as §4

[17] = qHTS of pediatric cancer cell lines to identify multiple opportunities for drug repurposing: Primary screen for Rh18 cells (AID 1347102); further: on the % scale 0 is the no-effect control and ±100 the full control effect; nearly all actives have a fitted effect of over 65% in size
In short: as §3

[18] = qHTS of pediatric cancer cell lines to identify multiple opportunities for drug repurposing: Primary screen for OHS-50 cells (AID 1347103);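 further: plate controls were DMSO neutral control for no effect and bortezomib positive control for full effect; nearly all actives have a fitted effect of over 40% in size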
In short: as §4

[19] = qHTS of pediatric cancer cell lines to identify multiple opportunities for drug repurposing: Primary screen for RD cells (AID 1347104);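 further: plate controls were DMSO for no effect and bortezomib for full effect; nearly all actives have a fitted effect of over 55% in size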
In short: as §2

[20] = qHTS of pediatric cancer cell lines to identify multiple opportunities for drug repurposing: Primary screen for MG 63 (6-TG R) cells (AID 1347105); further: on the % scale 0 is the no-effect control and ±100 the full control effect; nearly all actives have a fitted effect of over 50% in size
In short: as §2

CC(CCc1ccccc1)NCC(O)c1ccc(O)c(C(N)=O)c1 (centres undefined)
inactive: outcome [1] | Potency [2] | outcome [3]

N[C@@H](CCC(=O)N[C@@H](CS)C(=O)NCC(=O)O)C(=O)O
inactive: Potency [4] | Potency [5] | Potency [6] | Potency [7] | Potency [8] | Potency [9] | Potency [10] | Potency [11] | Potency [12] | Potency [13] | Potency [14] | Potency [15] | Potency [16] | Potency [17] | Potency [18] | Potency [19]

Oc1ccc(O)cc1
active: Potency [8] 26.6 µM | Potency [10] 6.68 µM | Potency [15] 7.5 µM
inactive: outcome [1] | Potency [2] | outcome [3] | Potency [9] | Potency [11] | Potency [13] | Potency [17] | Potency [19] | Potency [20]

N[C@H](CO)C(=O)O
inactive: outcome [1] | Potency [2] | outcome [3]

CC(C)C[C@H]1C(=O)N2CCC[C@H]2[C@]2(O)O[C@](NC(=O)[C@@H]3C=C4c5cccc6[nH]c(Br)c(c56)C[C@H]4N(C)C3)(C(C)C)C(=O)N12
inactive: Potency [2] | outcome [3]

C[C@]12CCC(=O)C=C1CC[C@H]1[C@@H]3CC[C@](O)(C(=O)CO)[C@@]3(C)C[C@H](O)[C@@]12F
inactive: Potency [4] | Potency [5] | Potency [6] | Potency [7] | Potency [8] | Potency [9] | Potency [10] | Potency [11] | Potency [12] | Potency [13] | Potency [14] | Potency [15] | Potency [16] | Potency [17] | Potency [18] | Potency [19]

CCCC1O[C@@H]2C[C@H]3[C@@H]4CCC5=CC(=O)C=C[C@]5(C)[C@H]4[C@@H](O)C[C@]3(C)[C@]2(C(=O)CO)O1 (some centres undefined)
inactive: outcome [1] | Potency [2] | outcome [3]

NC[C@H]1O[C@H](O[C@H]2[C@H](O[C@@H]3O[C@H](CO)[C@@H](O)[C@H]3O)C(O)[C@H](N)C[C@@H]2N)[C@H](N)[C@@H](O)[C@@H]1O (some centres undefined)
inactive: activity change, negative = cytotoxic [4] 6.72% [at 9.17 µM] | activity change, negative = cytotoxic [5] 6.37% [at 9.22 µM] | activity change, negative = cytotoxic [6] 15.5% [at 9.22 µM] | activity change, negative = cytotoxic [7] -0.207% [at 9.22 µM] | activity change, negative = cytotoxic [8] -3.87% [at 9.22 µM] | activity change, negative = cytotoxic [9] 10.7% [at 11.5 µM] | activity change, negative = cytotoxic [10] 28.9% [at 9.22 µM] | activity change, negative = cytotoxic [11] 11.5% [at 9.22 µM] | activity change, negative = cytotoxic [12] -4.84% [at 9.22 µM] | activity change, negative = cytotoxic [13] 19.9% [at 11.4 µM] | activity change, negative = cytotoxic [14] 0% [at 9.22 µM] | activity change, negative = cytotoxic [15] 25.3% [at 9.22 µM] | activity change, negative = cytotoxic [16] 7.42% [at 11.5 µM] | activity change, negative = cytotoxic [17] 31.2% [at 9.22 µM] | activity change, negative = cytotoxic [18] 7.33% [at 11.5 µM]

CC(=O)O[C@H]1C[C@@H]2CC[C@@H]3[C@H](CC[C@@]4(C)[C@H]3C[C@H]([N+]3(C)CCCCC3)[C@@H]4OC(C)=O)[C@@]2(C)C[C@@H]1[N+]1(C)CCCCC1
inactive: outcome [1] | Potency [2] | outcome [3]

O=C1CCC(c2ccc(-n3ccnc3)cc2)=NN1
inactive: outcome [1] | Potency [2] | outcome [3]

COc1cc(NS(C)(=O)=O)ccc1Nc1c2ccccc2nc2ccccc12
inactive: outcome [3]

C[N+]1(CCCCC[N+]2(C)CCCC2)CCCC1
inactive: outcome [1] | Potency [2] | outcome [3]

CC1(C)CCC(NC(=O)[C@@H](N)CCC(=O)O)CC1
inactive: outcome [1] | Potency [2] | outcome [3]

C/C=C/c1ccc(OC)cc1
inactive: Potency [4] | Potency [5] | Potency [6] | Potency [7] | Potency [8] | Potency [9] | Potency [10] | Potency [11] | Potency [12] | Potency [13] | Potency [14] | Potency [15] | Potency [16] | Potency [17] | Potency [18] | Potency [19]

Cc1ccc(Nc2c(F)cccc2Cl)c(CC(=O)O)c1
inactive: Potency [4] | Potency [5] | Potency [6] | Potency [7] | Potency [8] | Potency [9] | Potency [10] | Potency [11] | Potency [12] | Potency [13] | Potency [14] | Potency [15] | Potency [16] | Potency [17] | Potency [18]
